esBAF inh: blocks esBAF chromatin remodeling in mouse ES cells; Bmi1-luciferase knock-in reporter, 24 h; 100% = twice the neutral-well signal; reporter increase, % at 12.5 µM; AID 602393; actives 2% (n = 350,000); in the data active means activation above about 40%; inconclusive means no clear call, values can overlap the other calls;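 further: a rise in the Bmi1 reporter signal indicates esBAF inhibition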
HSF1 activator: increases HSF-1 driven luciferase reporter signal. actives 1.7% (n = 300,000). NIH3T3-HGL HSF-1 luciferase reporter, MG132, 8 h; 100% = twice DMSO control signal. activation, % at 9 µM;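 active means mean replicate activation of at least 50% with a set share of replicates each reaching 50%; inconclusive means only one of those two conditions met; inactive means mean below 50% and too few replicates reaching it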
Vif imaging: blocks HIV Vif function. actives 0.35% (n = 340,000). AID 602346. HEK293T cells, Vif self-association by quenched fluorescence, imaging, 24 h. inhibition, % at 7.49 µM; in the data active means inhibition above about 50%, passing the limit was not always enough; inconclusive means no clear call, values can overlap the other calls; inactive means below about 31%
HSF1 inhib: HSF1 inhibition | actives 0.77% (n = 300,000) | activity change, negative = inhibition, % at 7.5 µM (by protocol) | NIH3T3-HGL HSE-luciferase, MG132-induced, luminescence 8 h; active compounds read low;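 active means more than half of replicate wells show activity change below -50%, luminescence cut by over half; inconclusive means some wells, but at most half, below -50%; inactive means no replicate well below -50%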;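 further: luciferase reports HSF-1 transcriptional activity via heat shock element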
Large screens that a line does not name were inactive. Compounds with a hit are over-represented: about 3.4% of the library has one in this group of screens.

CCc1ccc(/C(C)=N/NC(=O)c2ccccn2)cc1	none
COc1ccc(-c2csc(NC(C)=O)n2)cc1OC	none
CN(C)S(=O)(=O)c1ccc(C(=O)NCCSc2ccccc2)cc1	esBAF inh 53
CO[C@H]1CN(C)C(=O)c2cc(NC(=O)c3cc(C)on3)ccc2OC[C@@H](C)N(C)C[C@H]1C	none (no result: HSF1 activator, Vif imaging, HSF1 inhib)
Cc1ccc(C(=O)NCCc2c[nH]c3ccccc23)s1	esBAF inh 55.7
C[C@@H]1CCCCO[C@H](CN(C)S(C)(=O)=O)[C@@H](C)CN([C@@H](C)CO)C(=O)c2cc(NC(=O)C3CCCCC3)ccc2O1	none (no result: HSF1 activator, Vif imaging, HSF1 inhib)
CSc1nnc(NC(=O)c2nc(S(=O)(=O)Cc3ccccc3F)ncc2Cl)s1	none
Cc1ccn2c(C(=O)N/N=C\c3ccccc3[N+](=O)[O-])c(C)nc2c1	HSF1 activator 78.4
CCOC(=O)CN1C(=O)S/C(=C/c2cc(C)n(C)c2C)C1=O	esBAF inh 47.2 (no result: Vif imaging)
c1ccc(COc2ccc(OCCn3cncn3)cc2)cc1	esBAF inh 68 (no result: Vif imaging)
CCOC(=O)N(C)C[C@@H]1OCc2ccccc2-c2ccccc2C(=O)N([C@@H](C)CO)C[C@@H]1C	none (no result: HSF1 activator, Vif imaging, HSF1 inhib)
CCC(=O)Nc1ccc2c(c1)OC[C@@H](C)N(Cc1ccccc1)C[C@H](C)[C@@H](OC)CN(C)C2=O	none (no result: HSF1 activator, Vif imaging, HSF1 inhib)
COc1ccc(NC(=S)Nc2ccccn2)cc1	esBAF inh 58
Cc1occc1C(=O)N/N=C/c1ccc(OCc2ccccc2)cc1	esBAF inh 54, HSF1 activator 53
COc1ccc(OCCCC(=O)Nc2cccnc2)cc1	none (no result: esBAF inh)
COc1cccc(OCc2cc(C(=O)NCc3ccccn3)no2)c1	esBAF inh 61
COc1ccc(OC)c(C(=O)COC(=O)c2ccccc2O)c1	esBAF inh 42
COCC(=O)Nc1ccc2c(c1)C(=O)N(C)C[C@@H](OC)[C@H](C)CN(Cc1cccc(F)c1)[C@@H](C)CO2	none (no result: HSF1 activator, Vif imaging, HSF1 inhib)
C[C@H](CO)N1C[C@H](C)[C@@H](CN(C)Cc2ccc3c(c2)OCO3)Oc2ccc(NC(=O)Nc3ccccc3)cc2CC1=O	none (no result: HSF1 activator, Vif imaging, HSF1 inhib)
O=C(Nc1cccc(O)c1)c1cccc(S(=O)(=O)N2CCCCCC2)c1	esBAF inh 53
Cc1cccc(/C=C/C(=O)c2ccc(NC3=NCCCS3)cc2)c1	HSF1 activator 74 (no result: esBAF inh)
CN(C(=O)c1ccco1)c1nnc(C23CC4CC(CC(C4)C2)C3)s1	esBAF inh 67.0
Cn1nc(C(F)(F)F)cc1-c1ccc(S(N)(=O)=O)s1	esBAF inh 51.6
CC(C)c1ccc(-n2cnn(-c3ncccc3[N+](=O)[O-])c2=O)cc1	HSF1 activator 53.7 (no result: esBAF inh)
C/C(=N\Nc1nc2c(s1)CCCC2)c1ccccc1	esBAF inh 47
COc1ccc(Cc2nc3ccc(C(=O)N4CCCC4)cc3o2)cc1	esBAF inh 70.5
CC(=O)C1=C(O)C(=O)N(c2ccc(Br)cc2)C1c1ccc(Br)cc1 (centres undefined)	none
COc1ccc(NC(=O)Nc2ccc3c(c2)C(=O)N([C@H](C)CO)C[C@@H](C)[C@@H](CN(C)S(=O)(=O)c2ccccc2)O3)cc1	none (no result: HSF1 activator, Vif imaging, HSF1 inhib)
CCOC(=O)N1CCN(C(=O)c2ccc3nc(N4CCCCC4)sc3c2)CC1	none (no result: esBAF inh)
NCCNC(=O)c1c(NC(=O)c2ccccc2)sc2c1CCCC2	esBAF inh 68
C[C@@H](C(=O)NCCc1ccc(F)cc1)N1C(=O)N2CCc3c([nH]c4ccccc34)[C@@]2(C)C1=O	none
C[C@H](NC(=O)C[C@H]1CC[C@H](NC(=O)c2cccnc2)[C@@H](CO)O1)c1ccccc1	none (no result: HSF1 activator, Vif imaging, HSF1 inhib)
O=C(c1cnc(Cc2c[nH]c3ccccc23)c(I)c1)N1CCOCC1	none (no result: HSF1 activator, HSF1 inhib)
C[C@@H]1CCCCO[C@@H](CN(C)C(=O)Nc2ccc3c(c2)OCO3)[C@@H](C)CN([C@H](C)CO)C(=O)c2cc(NC(=O)Nc3ccc(F)cc3)ccc2O1	none (no result: HSF1 activator, Vif imaging, HSF1 inhib)
O=C(N/N=C/c1ccccn1)c1cc(-c2ccc(Br)cc2)nc2ccccc12	HSF1 activator 168.7 (no result: esBAF inh)
COc1ccc(/C=N/Nc2ccccn2)c(OC)c1OC	none (no result: esBAF inh)
CCN(CC)C(=O)CSc1ncnc2sc(-c3ccccc3)cc12	esBAF inh 63
Cc1ccc(S(=O)(=O)NCCC(=O)N2CCN(S(=O)(=O)c3ccccc3)CC2)cc1C	HSF1 inhib -55
O=C1N/C(=N/O)S/C1=C/c1cccc([N+](=O)[O-])c1	none (no result: HSF1 activator, HSF1 inhib)
CN1CCN(C(=O)C[C@H]2CC[C@H]3[C@@H](COC[C@H](O)CN3C(=O)C3CCOCC3)O2)CC1	none (no result: HSF1 activator, Vif imaging, HSF1 inhib)
CN(CCC#N)C(=O)CSc1ncnc2sc(-c3ccccc3)cc12	none (no result: esBAF inh)
COc1ccc(NC(=O)CSc2nc(C3CC3)nc3ccccc23)cc1	none
Cc1noc(C)c1S(=O)(=O)Nc1ccc2c(c1)CC(=O)N([C@H](C)CO)C[C@@H](C)[C@H](CN(C)C(=O)Nc1ccccc1)O2	none (no result: HSF1 activator, Vif imaging, HSF1 inhib)
NC(=O)c1ccc(-c2noc(-c3ccccc3F)n2)cc1	none (no result: HSF1 activator, HSF1 inhib)
COc1ccccc1CN1[C@@H]2Cn3c(cccc3=O)[C@H]1[C@@H](C(=O)N1CCc3ccccc3C1)[C@@H]2CO	none (no result: HSF1 activator, Vif imaging, HSF1 inhib)
CCCOc1ccc(-c2nnn(CC(=O)N3CCC(C)CC3)n2)cc1	none (no result: HSF1 activator, HSF1 inhib)
CCN(CC)CCNC(=O)CSc1c2c(nc3cc(Cl)ccc13)CCCC2	HSF1 activator inconclusive (no result: esBAF inh)
O=C(Nc1ccccc1)C1=C[C@@H](c2ccc(Br)cc2)C[C@@H](OCCCCO)O1	esBAF inh 57.4
CS(=O)(=O)N1CCc2cc(C(=O)OCC(=O)c3ccccc3)ccc21	esBAF inh 50.8 (no result: Vif imaging)
CCOC(=O)c1ccccc1NC(=O)c1ccc2c(SCC(=O)O)c3c(nc2c1)CCCC3	HSF1 inhib -77
CC(=O)N1CCN(c2ccc(NC(=O)c3ccc([N+](=O)[O-])o3)cc2Cl)CC1	Vif imaging 57, HSF1 inhib -88
Cc1ccc(OCC(=O)Nc2ccccc2C(N)=O)cc1	esBAF inh inconclusive, HSF1 activator 57
Cc1cc(C)n(-c2ccc(C(=O)OCc3nnc(-c4ccccc4)o3)cc2)n1	esBAF inh 46
COCCSc1nnc(NS(=O)(=O)c2ccccc2)s1	Vif imaging 56
Cc1cc(C)n(C(=O)CNc2ccc(C)c(C)c2)n1	esBAF inh 63.0
O=C1c2ccccc2C(Nc2ccc3c(c2)OCCO3)N1c1ccc(Cl)cn1 (centres undefined)	HSF1 inhib -54
CN(C)CCCNC(=O)C[C@H]1CC[C@H](NS(=O)(=O)c2ccccc2)[C@@H](CO)O1	none (no result: HSF1 activator, Vif imaging, HSF1 inhib)
COc1ccc(S(=O)(=O)N(C)C[C@@H]2Oc3ccc(NC(=O)Cc4cn(C)c5ccccc45)cc3CC(=O)N([C@@H](C)CO)C[C@H]2C)cc1	none (no result: HSF1 activator, Vif imaging, HSF1 inhib)
Cc1cccnc1NC(=O)c1c(O)c2cccc3c2n(c1=O)CCC3	none
COc1ccc(NC2CC(=O)N(C(C)C)C2=O)cc1 (centres undefined)	esBAF inh 60 (no result: HSF1 activator, HSF1 inhib)
CC(=O)Nc1cccc(NC(=O)c2ccc(Br)cc2)c1	esBAF inh 42.3
CO[C@@H]1CN(C)C(=O)c2cc(NC(=O)c3cc(C)on3)ccc2OC[C@@H](C)N(CC2CC2)C[C@H]1C	none (no result: HSF1 activator, Vif imaging, HSF1 inhib)
CC1(C)CC(=O)C=C(c2ccc(-c3ccc(S(C)(=O)=O)cc3)cc2)C1=O	esBAF inh 65.3 (no result: HSF1 activator, Vif imaging, HSF1 inhib)
O=C(Cc1sc(Nc2ccccc2)nc1-c1ccccc1)NCc1ccccc1	esBAF inh 75, HSF1 activator 60, Vif imaging 98
CN(C)C(=O)C[C@H]1C[C@@H]2c3cc(NC(=O)Nc4ccccc4F)ccc3O[C@@H]2[C@H](CO)O1	none (no result: HSF1 activator, Vif imaging, HSF1 inhib)
Cc1cccc(C(=O)Oc2ccc(/C=N/O)cc2)c1	esBAF inh 76
O=C1/C(=C/c2ccccc2)CCCc2ccccc21	esBAF inh 49.2
Cc1ccnc(NC(=O)Nc2ccc3c(c2)N(C)C(=O)CS3)c1	HSF1 activator 69 (no result: esBAF inh)
